# Records with an inconclusive call do not appear. Calls of active or inactive are those of the source. Calls follow the shape of the dose curve; as a rule, active = well fitted inhibition curve with a large enough effect; inconclusive = small, poorly fitted or top-dose-only effect; inactive = flat fitted curve, though single readings scatter.
# System: P94_40
# Test: qHTS profiling for inhibitors of Plasmodium falciparum proliferation (AID 504749); also: nearly all actives have a fitted effect of over 60% in size;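 as to activity, negative = inhibition: 0% = DMSO vehicle and full inhibition = artemisinin control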
# Settings: P. falciparum in erythrocytes, SYBR Green DNA, 72 h; series mostly up to 28.7 µM; activity, negative = inhibition: at the top concentration
# Outline: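 Parasite proliferation within erythrocytes, 72 h exposure. Endpoint: SYBR Green I fluorescence after overnight lysis at room temperature. Controls: 0.29 uM artemisinin, DMSO.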
# Potency is read from the fitted curve at half-maximal effect.
SMILES,"activity, negative = inhibition",Potency
CC1(C)S[C@@H]2[C@H](NC(=O)[C@@H](NC(=O)N3CCNC3=O)c3ccccc3)C(=O)N2[C@H]1C(=O)O,29% [at 12.8 µM] (inactive),–
COCC(=O)Nc1cc(Sc2ccccc2)ccc1N=C(NC(=O)OC)NC(=O)OC,-20.2% (inactive),–
CC(O)CO (configuration not stated),8.41% (inactive),–
COC(=O)CCC(=O)CN,4.09% (inactive),–
CC1=C(/C=C/C(C)=C/C=C/C(C)=C/C=C/C=C(C)/C=C/C=C(C)/C=C/C2=C(C)CCCC2(C)C)C(C)(C)CCC1,11.3% (inactive),–
CN=C(NC#N)Nc1ccc(C2=NNC(=O)C[C@@H]2C)cc1,7.33% (inactive),–
C[C@H]1C[C@H]2[C@@H]3CCC4=CC(=O)C=C[C@]4(C)[C@@]3(F)[C@@H](O)C[C@]2(C)[C@@]1(O)C(=O)CO,2.74% (inactive),–
O=C1C(=O)c2ncccc2-c2cccnc21,–,794 nM (active)
CCCCCCCCCCCCCC[n+]1ccc(C)cc1,–,4470 nM (active)
COC(C(=O)C(O)C(C)O)C1Cc2cc3cc(OC4CC(OC5CC(O)C(O)C(C)O5)C(O)C(C)O4)c(C)c(O)c3c(O)c2C(=O)C1OC1CC(OC2CC(OC3CC(C)(O)C(O)C(C)O3)C(O)C(C)O2)C(O)C(C)O1 (configuration not stated),–,126 nM (active)
CCCCCCC(O)C/C=C/CCCCCCCC(=O)O (configuration not stated),0.41% (inactive),–
CCCCCC(CC)COC(=O)CC(C(=O)OCC(CC)CCCC)S(=O)(=O)O (configuration not stated),9.17% (inactive),–
C[C@]12CCC(=O)C=C1CC[C@@H]1[C@@H]2[C@@H](O)C[C@@]2(C)[C@H]1CC[C@]2(O)C(=O)COP(=O)(O)O,2.08% (inactive),–
Cc1cc(C(=O)NNCc2ccccc2)no1,3.29% [at 12.8 µM] (inactive),–
O=C(O)CCC(=O)C(=O)O,4.86% (inactive),–
CCCCCCCCCCCC[n+]1ccc2ccccc2c1,–,891 nM (active)
Cc1cn([C@H]2C[C@H](O)[C@@H](CO)O2)c(=O)[nH]c1=O,4.05% (inactive),–

# Source: PubChem BioAssay (NCATS)
